Shown is part of a subset that was picked to be rich in hits.
aSyn 5UTR act: Activators via SNCA 5'UTR binding, MLPCN; alpha-synuclein 5'UTR reporter, activators screen; activity score, % (tested at 7.5 µM), hits read low; 7.1% of 300,000 active; in the data active means activity score below about -60%
Active calls of the source: *.

SMILES	aSyn 5UTR act
COc1ccccc1OCc1nc2ccccc2[nH]1	-70*
O=C(NCc1ccco1)c1cc(-c2cccc(Cl)c2)on1	-92*
Cc1nn(-c2ccccc2)c(C)c1C(=O)Oc1ccccc1	-115*
Clc1ccc(-n2ncc3c(NCc4ccc5c(c4)OCO5)ncnc32)cc1	-81*
COn1c(-c2ccc(Cl)cc2)nc2ncccc21	-107*
Cc1[nH]c2ccccc2c1C(=O)CSC(=S)N1CCCCC1	-159*
CC(C)CNC(=O)C1CCN(Cc2ccc(OCc3ccccc3)cc2)CC1	-95*
COc1cccc(/C=N/Nc2ccc([N+](=O)[O-])cc2)c1O	-150*
Cc1ccnc(NC(=O)c2cccc(S(=O)(=O)N3CCCc4ccccc43)c2)c1	-128*
O=C(c1ccc2oc(CCCc3ccccc3)nc2c1)N1CCCC1	-141*
COc1ncnc2sc(-c3ccccc3)cc12	-168*
CC(=O)c1ccc(NC(=O)CSc2nc(N3CCOCC3)nc(N3CCOCC3)n2)cc1	-73*
Cc1ccc(Nc2nc(N)nc(CSC(=S)N3CCOCC3)n2)cc1	-127*
COc1ccc(CNc2ccc3c(c2)CCC3)cc1Br	-105*
O=C(Nc1ccc(F)cc1)Nc1cc(OCC(F)(F)F)cc(OCC(F)(F)F)c1	86
c1ccc2c(c1)oc1c(Nc3ccc4c(c3)OCO4)ncnc12	-108*
O=C(NCc1ccco1)c1ccc(-c2cccc(Cl)c2)o1	-74*
Cc1ccc(C(=O)N2CCN3C(=O)c4ccccc4C23c2ccc(Cl)cc2)cc1 (stereo not given)	-69*
O=C(c1ccc(COc2ccccc2[N+](=O)[O-])o1)N1CCCCCC1	-80*
O=C(CNS(=O)(=O)c1ccccc1)OCC(=O)c1ccc(OC(=O)c2ccccc2)cc1	-67*
O=C(CCS(=O)(=O)c1ccccc1)Nc1cccc(-c2nc3ccccc3s2)c1	-135*
Cc1cccnc1NC(=O)COc1ccc2c(c1)CCC2	-94*
CCNC(=O)COc1ccc(-c2ccccc2)cc1	-116*
Cc1cc(C(=O)Nc2cc(C(C)(C)C)on2)c(C)o1	-147*
CC(=O)c1ccc(NC(=S)NNC(=O)c2ccncc2)cc1	-70*
SMILES	aSyn 5UTR act
COc1ccc(C(=O)Nc2ccccc2C(=O)Nc2cccc(C)n2)cc1	-86*
O=C1N=C(N2CCCCC2)S/C1=C\c1ccccc1F	-143*
CC(=O)Nc1cccc(NC(=O)C(=O)Nc2ccc3c(c2)N(C(=O)C2CC2)CCC3)c1	-92*
O=C(Nc1nnc(Cc2ccccc2F)s1)Nc1ccccc1F	-99*
CCOc1cccc2c1OC(c1cc(OC)c(OC)c(OC)c1)N1N=C(c3ccc(C)o3)CC21 (stereo not given)	-219*
CCOc1ccc2nc(NC(=O)CSc3nnc(-c4ccncc4)n3CC3CCCO3)sc2c1 (stereo not given)	-76*
Nc1ccc2c(c1)COc1ccccc1O2	-133*
CN(C)c1ccc(N=Nc2ccccc2C(=O)OCC(=O)NC2CCCC2)cc1	-112*
C=C1C(=O)C=C[C@]2(C)C[C@@H]3OC(=O)[C@](C)(O)[C@H]3C[C@@H]12	-527*
COc1ccc(-n2ncc3c(N4CCN(Cc5ccccc5)CC4)ncnc32)cc1	-115*
Cc1ccc2nc(N3C(=O)C(O)=C(C(=O)c4ccco4)C3c3ccc(C)o3)sc2c1 (stereo not given)	-82*
Cc1ccc(NC(=O)COc2ccc(Br)cc2C)cc1	-102*
COC(=O)/C(C#N)=C/c1c(N2CCN(c3ccccc3)CC2)nc2ccccn2c1=O	-65*
Cn1c(SCCOc2ccc(F)cc2)nnc1-c1ccncc1	-62*
Cc1nnc(CN(C)C(=O)c2cc(COc3ccc(F)cc3Cl)on2)o1	-100*
N#CC(C#N)=C(Nc1ccc(F)cc1)SCc1cccc(Br)c1	48
Cc1cccc(NC(=O)CN2C(=O)N/C(=C\c3ccc(N4CCOCC4)cc3)C2=O)c1	-100*
CCOC(=O)Cc1c(C)nc2c(-c3ccccc3)cnn2c1C	-70*
Cc1ccc(OCC(=O)Nc2ccc3c(c2)OCO3)c(C)c1	-175*
Cc1ccc(C(=O)Nc2ccc3nc(C)sc3c2)s1	-206*
COc1ccc(C)c2sc(=NC(=O)c3ccccc3)n(C)c12	-266*
CN(C)/C=C1\C(=O)N(c2ccc(Cl)cc2)CS1(=O)=O	-126*
Cc1nc2ncccn2c1-c1csc(Nc2ccc(N(C)C)cc2)n1	70
O=C(Cc1nc2ccccc2[nH]1)c1ccc(Br)cc1	-190*
N#C/C(=C\c1cccs1)C(=O)NCC1CCCO1 (stereo not given)	-66*
SMILES	aSyn 5UTR act
Cc1cc(NCc2ccccn2)nc2ccccc12	-87*
O=C(Nc1ccc(N2CCCCC2)c(Cl)c1)c1cccnc1	-313*
Cc1cc(C)c(S(=O)(=O)Nc2cc(SCC(=O)O)c(O)c3ccccc23)cc1C	67
O=C(NCCc1c[nH]c2ccccc12)c1ccc(F)cc1F	-145*
O=C(/C=C/c1ccccc1)NC(=O)c1ccccc1O	-157*
CCCCc1ccc(Nc2ncccc2C#N)cc1	-87*
C=CCN1C(=O)/C(=C2/Sc3ccc(OC)cc3N2C)SC1=Nc1ccc(OC)cc1	-79*
Cc1cc(N)c(-n2cc3c(=O)n(C)c(=O)n(C)c3c2)cc1C	-134*
CCCc1cc(=O)n2[nH]c(-c3cccc(Br)c3)cc2n1	-181*
CC(=O)N1N=C(c2ccc(C)cc2)OC1c1ccc(C(C)C)cc1 (stereo not given)	-182*
O=C(O)COc1cccc2ccccc12	-65*
COC(=O)c1cnc(Oc2ccc(NC(=O)NC(=O)c3ccccc3Cl)cc2)cc1C(F)(F)F	-63*
O=c1oc2ccccc2c2oc3cc(O)c(O)cc3c12	-83*
COc1ccc(C(=O)Nc2ccccc2C(=O)N/N=C/c2cccc3ccccc23)cc1	-169*
Nc1n[nH]c(N)c1N=Nc1ccc(Cl)cc1	-131*
COc1ccc(/C=N/N=C2/SCC(=O)N2Cc2ccccc2)cc1	-170*
COc1cccc(C2=NO[C@@H]3C(=O)N(c4ccc5c(c4)OCCO5)C(=O)[C@H]23)c1OC	-81*
FC(F)(F)c1cccc(-c2nc(-c3ccncc3)no2)c1	-191*
CC1CC(C)(C)NC(=S)N1CCCC(=O)Nc1ccc2c(c1)OCCO2 (stereo not given)	-91*
O=C(Nc1nnc(-c2ccccc2)s1)c1ccccc1O	-153*
CC(C)Cc1ccc(C(C)C(N)=NCCc2ccccc2)cc1 (stereo not given)	-75*
O=C(Nc1nc2ccccc2[nH]1)c1ccc(Br)o1	-132*
N#C/C(=C\c1c[nH]c2ccccc12)C(=O)NCC1CCCO1 (stereo not given)	-73*
C=CCSc1nnc(NC(=O)C2=COCCO2)s1	-82*
Cc1sc2c(c1C)CN(CCN1CCOCC1)CN2C(=O)c1ccccc1	-82*
SMILES	aSyn 5UTR act
CCn1nnc(NC(=O)c2ccc(C(C)(C)C)cc2)n1	-112*
O=C(N/N=C/c1ccc(O)c2ncccc12)c1cccc(Br)c1	67
C/C(=N\Nc1nc2ccccc2s1)c1ccc2c(c1)OCO2	-176*
C=CCn1cnc2c(NCc3ccccc3)ncnc21	-76*
CC(=O)c1cccc(NC(=O)c2cc(C(C)C)on2)c1	-101*
CC(=O)c1ccc(NC(=O)CCc2c(C)nc3ncnn3c2C)cc1	-69*
Cc1nc2cc(-c3ccc(Br)cc3)[nH]n2c(=O)c1Cl	-74*
O=C(NC(=S)Nc1ccccc1)c1ccc(Br)o1	-287*
O=C(Nc1csc([N+](=O)[O-])c1)Nc1ccccc1Cl	-89*

Source: PubChem (Broad Institute)
